In PubChem BioAssay (Tox21):
Results filed as inconclusive are left out. Calls of active or inactive are those of the source. The call rests on the fitted dose curve; in most records, active means well fitted activation curve with a large enough effect in the signal ratio in the repeat runs (not every such curve was filed as active); inconclusive means weak or mixed curves; inactive means flat fitted curve, though single readings scatter; the % refers to the signal ratio.

Test: qHTS assay to identify small molecule agonists of the TGF-beta/Smad signaling pathway (AID 1346859)
Details: SBE-bla HEK293T, TGF-beta/Smad beta-lactamase reporter, 5 h; series mostly up to 76.8 µM
From the text: U.S. Tox21 Program National Center for Advancing Translational Sciences [NCATS] NIH Chemical Genomics Center [NCGC] U.S. Environmental Protection Agency [EPA] National Institutes of Environmental Health Sciences [NIEHS] National Toxicology Program [NTP] U.S. Food and Drug Administration [FDA] Tox21 Assay Overview: Transforming growth factor beta (TGF-beta) superfamily consists of a large number of structurally related dimeric proteins that act as hormones or local mediators in regulating a wide range of biological functions. This superfamily includes TGF-betas themselves, the bone morphogenetic proteins (BMPs) and the activins. These ligands induce oligomerization of serine/threonine receptor kinases and phosphorylate the cytoplasmic signaling molecules of Smad protein family. CellSensor SBE-bla HEK 293T cell line (Life Technologies, Carlsbad, CA), responsive to TGF-beta was used to screen Tox21 10K compound library for identification of agonists/antagonists of the Smad signaling pathway. This cell line contains a beta-lactamase reporter gene under control of the Smad binding element (SBE) stably integrated into HEK 293T cells.
Tox21 Assay Protocol Summary: SBE-bla HEK 293T cells were dispensed at 4,000/well in 6 uL of assay medium into black wall/clear-bottom 1536-well plates using a Multidrop Combi (ThermoFisher Scientific, Waltham, MA) dispenser. After the assay plates were incubated at 37 C and 5% CO2 for an overnight, 23 nL of compounds dissolved in DMSO, positive controls or DMSO only was transferred to the assay plate by a Pintool station (Kalypsys, San Diego, CA). The assay plates were incubated at 37 C and 5% CO2 for 5 hr. One uL of LiveBLAzer B/G FRET substrate (Life Technologies) was added using a Flying Reagent Dispenser (Aurora Discovery, San Diego, CA) and the plates were incubated at room temperature for 2 hr. Fluorescence intensity (405 nm excitation, 460 nm and 530 nm emissions) was measured using an Envision plate reader (PerkinElmer, Shelton, CT).
On the % scale 0 is the no-effect control and ±100 the full control effect.

Compound	outcome	activation
CC(=O)OCCOCCOCCOC(C)=O	inactive	
COc1ccc(Cc2cnc(N)nc2N)cc1OC	inactive	
NCCCCCC(=O)O	inactive	
O=C(O)CP(=O)(O)O	inactive	
Nc1nc(=S)c2[nH]cnc2[nH]1	inactive	
O	inactive	
Cc1cccc(O)c1C	inactive	
O=C(OCc1ccccc1)c1ccc(O)cc1	inactive	
Cc1ccc(-c2cc(C(F)(F)F)nn2-c2ccc(S(N)(=O)=O)cc2)cc1	inactive	
CC(=O)CC(C)=O	inactive	
O=C(O[C@@H]1Cc2c(O)cc(O)cc2O[C@@H]1c1cc(O)c(O)c(O)c1)c1cc(O)c(O)c(O)c1	inactive	
NCCO	inactive	
O=C(Cl)c1cccc(C(=O)Cl)c1	inactive	
C[N+]1([O-])CCOCC1	inactive	
Cc1cccc([N+](=O)[O-])c1C(=O)O	inactive	
Cc1cc(Cc2cc(C)cc(C(C)(C)C)c2O)c(O)c(C(C)(C)C)c1	inactive	
O=C1CC2(CCCC2)CC(=O)N1CCCCN1CCN(c2ncccn2)CC1	inactive	
NC(N)=Nc1nc(CSCC/C(N)=N/S(N)(=O)=O)cs1	inactive	
NC12CC3CC(CC(C3)C1)C2	inactive	
OCC(CO)N[C@H]1C[C@](O)(CO)[C@@H](O)[C@H](O)[C@H]1O	inactive	

Compound	outcome	activation
C#CC(C)(CC)OC(=O)c1ccccc1C(=O)O (stereo not given)	inactive	
C=CS(=O)(=O)O	inactive	
CO[Si](OC)(OC)c1ccccc1	inactive	
CC(C)C(=O)c1c(C(C)C)nn2ccccc12	inactive	
CNCCC(Oc1ccc(C(F)(F)F)cc1)c1ccccc1 (stereo not given)	inactive	
CCC(=O)/C=C/C1C(C)=CCCC1(C)C (stereo not given)	inactive	
O=c1n(CC2CO2)c(=O)n(CC2CO2)c(=O)n1CC1CO1 (stereo not given)	inactive	
CC(C)CCCCCCc1ccc(O)cc1	inactive	
O=Cc1ccc(Cl)cc1	inactive	
CCCCCCCCCCCCCCCCCl		0.675% [at 15.8 µM] (inactive)
Cc1cc(C2(c3cc(C)c(O)cc3C)OS(=O)(=O)c3ccccc32)c(C)cc1O	inactive	
CCCN[C@H]1CCc2nc(N)sc2C1	inactive	
CC[C@H]1CN2CCc3cc(OC)c(OC)cc3[C@@H]2C[C@@H]1C[C@H]1NCCc2cc(OC)c(OC)cc21	inactive	
CC1COC(=O)O1 (stereo not given)	inactive	
OCCOCCN1CCN(C(c2ccccc2)c2ccc(Cl)cc2)CC1 (stereo not given)	inactive	
CNC1(C)C2CCC(C2)C1(C)C (stereo not given)	inactive	
COc1ccc(CCN2CCC(Nc3nc4ccccc4n3Cc3ccc(F)cc3)CC2)cc1	inactive	
O=C(Nc1ccccc1SSc1ccccc1NC(=O)c1ccccc1)c1ccccc1	inactive	
CCN(CC)C(=O)Nc1ccc(OCC(O)CNC(C)(C)C)c(C(C)=O)c1 (stereo not given)	inactive	
CC(C)CCOC(=O)c1ccc(N(C)C)cc1	inactive	
